Source: PubChem BioAssay
Most compounds without a hit are left out; they make up all but 3.3% or so of the library.
Gli-Sufu block: Gli-Sufu pathway antagonists, primary screen, luciferase luminescence, Sufu-KO-LIGHT cells, uHTS; Sufu-KO-LIGHT fibroblasts, Gli luciferase reporter luminescence; inhibition, % at 5 µM; 340,000 compounds, 0.74% hits; AID 588413, 2011;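 active = inhibition above about 55%, limit read from the data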;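 note: 0% = DMSO-treated cells and 100% = wells with medium but no cells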
esBAF inh: Bmi1 luciferase reporter increase in mESCs, primary screen, esBAF inhibitor project, mouse ES cells, Bmi1 luciferase knock-in, single point. reporter increase, % at 12.5 µM. 350,000 compounds, 2% hits. 24 h; 100% = twice the neutral-well signal; in the data active = activation above about 40%;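 note: 0% = median of the plate's neutral control wells and 100% = double that signal; a rise in the Bmi1 reporter signal indicates esBAF inhibition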
Jurkat NFkB inh: inhibitors of induced NF-kB luciferase reporter, primary screen, TCR NF-kB activation inhibitor project, cell-based, luminescence, uHTS; Jurkat, PMA/ionomycin-induced NF-kB luciferase reporter; inhibition, % at 4 µM; 330,000 compounds, 0.53% hits; in the data active = inhibition above about 50%
697 NFkB inh: inhibitors of PMA/ionomycin-induced NF-kB reporter, 697 cells, primary screen, B-cell NF-kB inhibitor project, cell-based, luminescence, uHTS. 697 B-cell NF-kB luciferase reporter, 16 h. inhibition, % at 4 µM. 330,000 compounds, 0.33% hits; in the data active = inhibition above about 35%
SMARCA2 activ: SMARCA2 (BRM) function activators, primary screen, cell-based, luminescence, high throughput. MG213 cells, MMTV-luciferase reporter, dexamethasone, overnight. activation, % at 9.1 µM. 370,000 compounds, 1% hits. AID 652017, 2013; in the data active = activation above about 7.8%;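 note: 0% = vehicle wells and 100% = reference activator wells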
* = called active by the depositor; ! = not active in a repeat.

O=C(O)[C@@H]1[C@@H](CO)[C@@H]2Cn3c(ccc(-c4cncnc4)c3=O)[C@H]1N2C(=O)NC1CCCC1 was read as esBAF inh 2.2.
`O=C(Cc1cccnc1)N1CCCCN2[C@H](CO)[C@@H](c3ccc(C#CC4CCCC4)cc3)[C@@H]2C1` gave esBAF inh 6.5.
CC1Oc2cc3c(-c4c(O)cc(O)c5c(O)c6c(cc45)OC(C)C(C)C6=O)c(O)cc(O)c3c(O)c2C(=O)C1C (stereo not drawn) was read as Gli-Sufu block 67.6*, esBAF inh -59.2, Jurkat NFkB inh 0.8 and 697 NFkB inh -2.8.
For CNc1ccc2oc(C[C@H]3O[C@@]4(CC[C@H]3C)O[C@H]([C@H](C)C(=O)c3ccc[nH]3)[C@H](C)C[C@H]4C)nc2c1C(=O)O the results were Gli-Sufu block 83.1*, esBAF inh -58.6, Jurkat NFkB inh 23.3, 697 NFkB inh -60.8 and SMARCA2 activ -7.6.
`COC(=O)[C@H]1[C@H](CO)[C@H]2Cn3c(ccc(-c4ccccc4)c3=O)[C@@H]1N2C(=O)c1ccccc1F` gave esBAF inh -3.0.
`CC1=CC(C)CC(C)OC(=O)CC(c2ccc(O)cc2)NC(=O)C(Cc2c(Br)[nH]c3ccccc23)N(C)C(=O)C(C)NC(=O)C(C)C1` (stereo not drawn) gave Gli-Sufu block 83.3* and SMARCA2 activ -5.1.
Screening COC(=O)[C@@H]1[C@@H](CO)[C@@H]2Cn3c(cccc3=O)[C@H]1N2Cc1nccs1 returned esBAF inh 7.8.
Screening C[C@@H]1CN([C@H](C)CO)C(=O)CCCn2cc(nn2)CO[C@@H]1CN(C)C(=O)Oc1ccc2ccccc2c1 returned esBAF inh 2.2.
Screening CC=Cc1ccc2n(c1=O)C[C@@H]1[C@@H](CO)[C@H](C(=O)O)[C@H]2N1S(=O)(=O)c1ccccc1C (mixture of isomers) returned esBAF inh 0.4.
For C[C@H]1[C@@H](OS(=O)(=O)O)C[C@@H]2C[C@H]([C@@H](O)c3cc(=O)[nH]c(=O)[nH]3)NC3=NC[C@H]1N32 the results were Gli-Sufu block 76.2* and esBAF inh -27.7.
For COC(=O)[C@@H]1[C@@H](CO)[C@@H]2Cn3c(ccc(-c4cccc(OC)c4)c3=O)[C@H]1N2CC1CC1 the results were esBAF inh 2.2.
Screening CCN1/C(=C/C=C/C2=[N+](CC)c3ccccc3C2(C)C)C(C)(C)c2ccccc21 returned esBAF inh -77.0 and SMARCA2 activ -14.7.
Screening Cn1c(=O)n(C)c2cc([N+](=O)[O-])c(N3CCNCC3)cc21 returned Gli-Sufu block 57.3*, esBAF inh -12.0, Jurkat NFkB inh 10.3, 697 NFkB inh 3.3 and SMARCA2 activ -3.7.
`CC1=CC2OC3CC4OC(=O)C=CC=CC(=O)OCCC(C)C(O)C(=O)OCC2(CC1)C4(C)C31CO1` (stereo not drawn) gave Gli-Sufu block 92.0* and SMARCA2 activ -10.8.
Screening O=C(C1CC(c2ccc(Cl)c(Cl)c2)=NO1)N1CCC2(CC1)OCCO2 (stereo not drawn) returned Gli-Sufu block -4.0, esBAF inh 80.4*, Jurkat NFkB inh -50.8, 697 NFkB inh -70.9 and SMARCA2 activ 0.5.
Screening CC1=CC2OC3CC4OC(=O)C=CC=CC(C(C)O)OCC(O)C5(C)OC5C(=O)OCC2(CC1O)C4(C)C31CO1 (stereo not drawn) returned Gli-Sufu block 88.3* and SMARCA2 activ -9.8.
For CC(O)C1C=CC=CC(=O)OC2CC3OC4C5OC5(C)C(O)CC4(COC(=O)C(O)C(C)CCO1)C2(C)C31CO1 (stereo not drawn) the results were Gli-Sufu block 91.9* and SMARCA2 activ -12.5.
For COC(=O)[C@H]1[C@H](CO)[C@H]2Cn3c(ccc(C4=CCCC4)c3=O)[C@@H]1N2Cc1ccccn1 the results were esBAF inh -1.7.
For COc1cc2cc(C(=O)N3CC(COS(C)(=O)=O)c4ccc(O)cc43)[nH]c2c(OC)c1OC (stereo not drawn) the results were Gli-Sufu block 94.0*.
For Cc1cccc(S(=O)(=O)N2[C@@H]3c4ccc(-c5ccc(F)cc5)c(=O)n4C[C@H]2[C@H](CO)[C@H]3C(=O)O)c1 the results were esBAF inh -0.4.
Screening C=CCNC(=S)Nc1ccc(OC(=O)Nc2ccc(Cl)c(Cl)c2)cc1 returned Gli-Sufu block -1.5, esBAF inh -1.1 and SMARCA2 activ -0.7.
`NNCc1ccccc1` gave Gli-Sufu block -4.4, esBAF inh 49.1*! and SMARCA2 activ -3.6.
For Cc1cc(C=C2C(=O)NC(=S)NC2=O)c(C)n1C1CCCC1 the results were Gli-Sufu block 21.4, esBAF inh 48.4*, Jurkat NFkB inh 7.6, 697 NFkB inh 9.2 and SMARCA2 activ 0.4.
`CC1CC(C)(O)CC(C(O)CC2CC(=O)NC(=O)C2)C1=O` (stereo not drawn) gave Gli-Sufu block 83.8* and SMARCA2 activ -9.3.
For COC(=O)[C@@H]1[C@@H](CO)[C@@H]2Cn3c(ccc(-c4ccccc4)c3=O)[C@H]1N2CC1CCOCC1 the results were esBAF inh -0.4.
C=C1C(=O)OC2CC(C)C3C=CC(=O)C3(C)C(O)C12 (stereo not drawn) was read as Gli-Sufu block 93.9*.
For CC=Cc1ccc2n(c1=O)C[C@H]1[C@H](CO)[C@@H](C(=O)N(C)C)N[C@@H]21 (mixture of isomers) the results were esBAF inh 2.9.
`Cc1ccccc1-[n+]1c(-c2ccccc2)cc(-c2ccccc2)cc1-c1ccccc1` gave Gli-Sufu block 76.7*, esBAF inh -71.9, Jurkat NFkB inh 15.9, 697 NFkB inh -11.5 and SMARCA2 activ -8.6.
For CCCN1[C@@H]2Cn3c(ccc(-c4ccc(OC)cc4)c3=O)[C@H]1[C@@H](C(=O)OC)[C@@H]2CO the results were esBAF inh -2.6.
For O=C(Cc1ccncc1)N1CCCCN2[C@H](CO)[C@H](c3ccc(C#Cc4ccccc4F)cc3)[C@H]2C1 the results were esBAF inh -0.1.
For O=C(OCc1ccccc1)N1CCC2CC1c1cc(N3Cc4ccccc4-n4nncc4C3)ccc12 (stereo not drawn) the results were esBAF inh 76.7* and SMARCA2 activ 7.1.
CCn1c(C)c(C(=O)Nc2ccc(OC)cc2)c2cc(OC)ccc21 was read as Gli-Sufu block -34.5, esBAF inh 50.9*, Jurkat NFkB inh -47.8, 697 NFkB inh -52.7 and SMARCA2 activ 1.3.
